Inconclusive results are not listed. Calls of active or inactive are those of the source. How the source made its calls, unless noted: active means hit-call score of the fitted dose curve at least 0.9, where 1 is the maximum; inactive means score below 0.9.
Legend:
[1] = molecular target: human Vitamin D Receptor (VDR), VDR (gene 7421) (UniProt P11473); assay: ATG_VDR_TRANS: Attagene TRANS-FACTORIAL HepG2 Assay for human Vitamin D Receptor (VDR) (AID 2283022; active means hit-call score of the fitted dose curve at least 0.9, where 1 is the maximum)
How it was run: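 Transactivation by an exogenous VDR-Gal4 chimera in transiently transfected HepG2 cells was measured as reporter transcript level 24 hours after chemical treatment. RT-PCR products were analysed by capillary electrophoresis and fitted in the positive direction relative to DMSO.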

[2] = BSK_3C_SRB: Viability Assessment in the BioMAP Diversity Plus: 3C Assay (AID 2283023); settings: primary human endothelial cells (HUVEC);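 further: fitted both ways against DMSO so a hit may be signal rise or drop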
How it was run: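 Cytotoxicity readout in parallel HUVEC 3C cultures: after 24 h compound exposure, cells fixed with 10% TCA, stained with 0.1% SRB and read at 560 nm. Gain or loss relative to DMSO fitted.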

[3] = read-out: Matrix Metallopeptidase 1 (MMP1), MMP1 (gene 4312); assay: BSK_BE3C_MMP1: BioMAP Diversity Plus: BE3C Assay for Matrix Metallopeptidase 1 (MMP1) Biomarker Activity (AID 2283024); settings: primary human bronchial epithelial cells; actives raise or lower the signal
How it was run: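 Human bronchial epithelial cells (BE3C system) exposed to compound for 24 h; MMP1 then quantified by ELISA. Activity was fitted in both directions relative to DMSO.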

[4] = BSK_3C_Vis: BioMAP Diversity Plus: 3C Assay for Morphology Visualization (AID 2283025); settings: primary human endothelial cells (HUVEC);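 further: fitted both ways so gain or loss versus DMSO counts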;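 on AC50: light microscopy image of cell morphology used as background control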
How it was run: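 Chemicals were added to primary human umbilical vein endothelium, cells were incubated 24 h, and morphology was then visualized by light microscopy. Gain or loss of signal was fitted bidirectionally relative to DMSO.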

[5] = read-out: Pselectin, SELP (gene 6403); assay: BSK_4H_Pselectin: BioMAP Diversity Plus: 4H Assay for Pselectin Biomarker Activity (AID 2283026); settings: primary human endothelial cells (HUVEC); actives raise or lower the signal
How it was run: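 ELISA read-out of P-selectin on human umbilical vein endothelium after 24 h of dosing. Values derive from bidirectional fitting relative to DMSO. Parallel SRB protein staining flagged overt cytotoxicity.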

[6] = BSK_4H_SRB: Viability Assessment in the BioMAP Diversity Plus: 4H Assay (AID 2283027); settings: primary human endothelial cells (HUVEC);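 further: cells exposed to compound for 24 h before staining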;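 on AC50: curves fitted both ways versus DMSO so AC50 may be loss or gain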
How it was run: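 Human umbilical vein endothelial cells, 24 h after chemical dosing; total protein measured by 0.1% sulforhodamine B staining after 10% TCA fixation, read at 560 nm. Bidirectional fitting against DMSO.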

[7] = BSK_BE3C_SRB: Viability Assessment in the BioMAP Diversity Plus: BE3C Assay (AID 2283028); settings: primary human bronchial epithelial cells;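 on AC50: fitted both ways so AC50 may mark signal gain or loss versus DMSO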
How it was run: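 Cytotoxicity read-out: SRB (0.1%) staining of TCA-fixed (10%) human lung bronchial epithelial cells, absorbance 560 nm, 24 h post-dosing. Curves fitted both directions relative to DMSO.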

[8] = read-out: Thrombomodulin, THBD (gene 7056); assay: BSK_3C_Thrombomodulin: BioMAP Diversity Plus: 3C Assay for Thrombomodulin Biomarker Activity (AID 2283029); settings: primary human endothelial cells (HUVEC); actives raise or lower the signal
How it was run: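 Read-out is ELISA of thrombomodulin on human umbilical vein endothelium 24 h after chemical dosing. Gain or loss of signal is scored relative to DMSO. Overt cytotoxicity is checked in parallel cultures by sulforhodamine B staining.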

[9] = read-out: Urokinase-type plasminogen activator receptor (uPAR), PLAUR (gene 5329); assay: BSK_4H_uPAR: BioMAP Diversity Plus: 4H Assay for Urokinase-type plasminogen activator receptor (uPAR) Biomarker Activity (AID 2283030); settings: primary human endothelial cells (HUVEC); actives raise or lower the signal
How it was run: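 uPAR level read by ELISA on HUVEC cultures (BioMAP 4H) 24 h post-dosing, analyzed for gain or loss relative to DMSO. Parallel SRB staining assessed overt cytotoxicity.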

[10] = read-out: Vascular endothelial growth factor receptor 2 (Homo sapiens) (UniProt P35968); assay: BSK_4H_VEGFRII: BioMAP Diversity Plus: 4H Assay for Vascular endothelial growth factor receptor 2 (VEGFR2) Biomarker Activity (AID 2283031); settings: primary human endothelial cells (HUVEC); actives raise or lower the signal;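 on AC50: cell-surface VEGFR2 protein level quantified by ELISA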
How it was run: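 Measured by ELISA after 24 h of compound treatment: VEGFR2 on primary human umbilical vein endothelial cells, fitted in both directions relative to DMSO. Parallel cultures received SRB staining (560 nm) for overt cytotoxicity.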

[11] = read-out: Human Leukocyte Antigen - DR isotype (HLADR), HLA-DRA (gene 3122); assay: BSK_BE3C_HLADR: BioMAP Diversity Plus: BE3C Assay for Human Leukocyte Antigen - DR isotype (HLADR) Biomarker Activity (AID 2283032); settings: primary human bronchial epithelial cells; actives raise or lower the signal
How it was run: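 ELISA read-out of HLA-DR on human lung bronchial epithelial primary cells, measured 24 h post-dosing. Both increases and decreases were scored relative to DMSO vehicle.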

[12] = read-out: Vascular cell adhesion molecule 1 (VCAM1), VCAM1 (gene 7412); assay: BSK_4H_VCAM1: BioMAP Diversity Plus: 4H Assay for Vascular cell adhesion molecule 1 (VCAM1) Biomarker Activity (AID 2283033); settings: primary human endothelial cells (HUVEC); actives raise or lower the signal
How it was run: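 ELISA read-out of VCAM-1 on human umbilical vein endothelium 24 hours after chemical dosing; gain or loss of signal was fitted relative to DMSO, with sulforhodamine B staining of parallel cultures flagging overt cytotoxicity.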

[13] = read-out: Interferon-gamma inducible Protein 10 (IP10), CXCL10 (gene 3627); assay: BSK_BE3C_IP10: BioMAP Diversity Plus: BE3C Assay for Interferon-gamma inducible Protein 10 (IP10) Biomarker Activity (AID 2283034); settings: primary human bronchial epithelial cells; actives raise or lower the signal
How it was run: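 Chemical is dosed onto human lung bronchial epithelial primary cells, cultures are incubated 24 h, and IP-10 is then quantified by ELISA. Gain or loss of signal is fitted in both directions relative to DMSO.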

[14] = read-out: Monokine induced gamma interferon (MIG), CXCL9 (gene 4283); assay: BSK_BE3C_MIG: BioMAP Diversity Plus: BE3C Assay for Monokine induced gamma interferon (MIG) Biomarker Activity (AID 2283035); settings: primary human bronchial epithelial cells; actives raise or lower the signal
How it was run: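 Primary human bronchial epithelial cells treated for 24 h; MIG levels measured by ELISA, fitted bidirectionally versus DMSO. Parallel SRB total-protein staining assessed cytotoxicity.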

[15] = read-out: Transforming growth factor beta 1 (TGFb1), TGFB1 (gene 7040); assay: BSK_BE3C_TGFb1: BioMAP Diversity Plus: BE3C Assay for Transforming growth factor beta 1 (TGFb1) Biomarker Activity (AID 2283036); settings: primary human bronchial epithelial cells; actives raise or lower the signal
How it was run: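 Primary human lung bronchial epithelial cells; compound exposure 24 h; TGF-b1 by ELISA; bidirectional fit, DMSO baseline. Parallel SRB total-protein staining for cytotoxicity.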

[16] = read-out: Plasminogen activator inhibitor-1 (PAI1), SERPINE1 (gene 5054); assay: BSK_BE3C_PAI1: BioMAP Diversity Plus: BE3C Assay for Plasminogen activator inhibitor-1 (PAI1) Biomarker Activity (AID 2283037); settings: primary human bronchial epithelial cells; actives raise or lower the signal
How it was run: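 Primary human lung bronchial epithelial cells; chemical dosing; 24 h; PAI-1 measured by ELISA; bidirectional fit referenced to DMSO as negative control.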

[17] = read-out: urokinase plasminogen activator (uPA), PLAU (gene 5328); assay: BSK_BE3C_uPA: BioMAP Diversity Plus: BE3C Assay for urokinase plasminogen activator (uPA) Biomarker Activity (AID 2283038); settings: primary human bronchial epithelial cells; actives raise or lower the signal
How it was run: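 ELISA for uPA on human primary bronchial epithelial cultures 24 h post-treatment, gain or loss against DMSO. Parallel SRB staining (0.1% after 10% TCA fixation, 560 nm) assessed overt cytotoxicity.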

[18] = read-out: Urokinase-type plasminogen activator receptor (uPAR), PLAUR (gene 5329); assay: BSK_BE3C_uPAR: BioMAP Diversity Plus: BE3C Assay for Urokinase-type plasminogen activator receptor (uPAR) Biomarker Activity (AID 2283039); settings: primary human bronchial epithelial cells; actives raise or lower the signal
How it was run: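 Human bronchial epithelial primary cells; chemical exposure 24 h; uPAR by ELISA; bidirectional fit vs DMSO control.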

[19] = read-out: Interleukin-6 (IL6), IL6 (gene 3569); assay: BSK_CASM3C_IL6: BioMAP Diversity Plus: CASM3C Assay for Interleukin-6 (IL6) Biomarker Activity for (AID 2283040); settings: primary human coronary artery smooth muscle cells; actives raise or lower the signal
[20] = read-out: Tissue plasminogen activator (tPA), PLAT (gene 5327); assay: BSK_BE3C_tPA: BioMAP Diversity Plus: BE3C Assay for Tissue plasminogen activator (tPA) Biomarker Activity (AID 2283041); settings: primary human bronchial epithelial cells; actives raise or lower the signal
How it was run: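 Primary human lung bronchial epithelial cultures receive test chemical; after 24 h, tPA is quantified by ELISA, and gain or loss of signal is fitted bidirectionally relative to DMSO baseline.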

Measured: AC50

Chain of human Vitamin D Receptor (VDR), VDR (gene 7421) (P11473 whole entry, looked up, the tested form may be a part): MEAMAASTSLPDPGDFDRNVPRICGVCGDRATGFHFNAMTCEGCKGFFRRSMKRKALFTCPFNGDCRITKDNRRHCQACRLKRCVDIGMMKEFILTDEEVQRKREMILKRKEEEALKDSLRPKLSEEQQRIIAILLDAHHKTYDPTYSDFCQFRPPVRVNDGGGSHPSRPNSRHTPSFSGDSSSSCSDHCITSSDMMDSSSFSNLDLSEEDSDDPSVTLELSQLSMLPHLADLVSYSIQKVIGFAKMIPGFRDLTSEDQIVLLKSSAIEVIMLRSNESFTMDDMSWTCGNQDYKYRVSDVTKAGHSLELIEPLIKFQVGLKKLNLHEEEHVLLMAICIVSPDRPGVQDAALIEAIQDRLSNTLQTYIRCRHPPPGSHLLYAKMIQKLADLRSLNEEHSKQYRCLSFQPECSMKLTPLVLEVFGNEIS

CC(CO)OC(C)CO (configuration not stated) (tested in a mixture with another compound)
inactive: all assays above

COc1cc(-c2nc(NC(=O)c3cc4cc(C)cc(C)c4n3CC(=O)O)sc2CCC2CCCCC2)c(OC)cc1Cl
active: [2] 2.92 µM | [3] 4.37 µM | [4] 4.08 µM | [5] 3.63 µM | [6] 4.62 µM | [7] 3.12 µM | [8] 23.6 µM | [9] 4.62 µM | [10] 4.37 µM | [11] 1.25 µM | [12] 4.36 µM | [13] 1.3 µM | [14] 1.56 µM | [15] 4.38 µM | [16] 0.877 µM | [17] 1.03 µM | [18] 4.47 µM | [19] 4.7 µM | [20] 0.969 µM
inactive: [1]

CCc1c(C(=O)NN2CCCCC2)nn(-c2ccc(Cl)cc2Cl)c1-c1ccc(Br)cc1
active: [2] 9.03 µM | [4] 13.2 µM | [5] 2.66 µM | [6] 6.66 µM | [9] 6.58 µM | [10] 9.41 µM | [11] 11 µM | [12] 9.11 µM | [13] 24 µM | [16] 11 µM | [17] 33.3 µM | [18] 14.4 µM | [20] 20 µM
inactive: [1] | [3] | [7] | [8] | [14] | [15] | [19]

COc1cc(/C=C/C(=O)CC(=O)/C=C/c2ccc(O)c(OC)c2)ccc1O
inactive: [1]

COc1cccc2c1C(=O)c1c(O)c3c(c(O)c1C2=O)C[C@@](O)(C(=O)CO)C[C@@H]3O[C@H]1C[C@H](N)[C@H](O)[C@H](C)O1
inactive: [1]

Cc1oc(-c2ccccc2)nc1CCOc1cccc2c1ccn2CCC(=O)O
active: [11] 20.7 µM | [13] 26 µM | [20] 20 µM
inactive: all other assays above

C1CCC(SSC2CCCCC2)CC1
active: [12] 20 µM
inactive: all other assays above

CCNc1cccc(C)c1
inactive: all assays above

Nc1nc(N)c2nc(CNc3ccc(C(=O)N[C@@H](CCC(=O)O)C(=O)O)cc3)cnc2n1
inactive: all assays above

COc1ccc2c(c1)c(CC(=O)O)c(C)n2C(=O)c1ccc(Cl)cc1
active: [3] 7.79 µM
inactive: all other assays above

CCCCCCCCCCO
inactive: all assays above

COc1cc(S(=O)(=O)O)c(C)cc1N=Nc1c(O)ccc2cc(S(=O)(=O)O)ccc12
inactive: all assays above

Cc1nc(C)nc(N2C[C@@H](C)N(c3ccnc([C@@H](C)O)n3)[C@@H](C)C2)n1
inactive: all assays above

CCCCN(CCCC)CCCC
inactive: all assays above

Cc1ccc(C)c(O)c1C
inactive: all assays above

Source: PubChem BioAssay (EPA / NIEHS)
